HCV inhibitor: blocks hepatitis C virus; Huh7.5.1 HCVcc-Cre infection, luciferase reporter, 44 h; Potency, µM (series often up to 41.8 µM), for the others: at the highest dose activity change, negative = inhibition, usual class: inhibitors; hit rate 3.4% among 340,000; note: potency is the fitted concentration of half-maximal effect; % is set by controls: 0 for no effect and ±100 for the full control effect
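Seed cells (1,000/well) for 4 h; treat with compound and infect with HCVcc-Cre, moi about 0.5. Incubate 44 h, then detect luciferase activity.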
Sm TGR inh: S. mansoni TGR enzyme inhibition | purified TGR, DTNB reduction, TNB absorbance 405 nm | hit rate 3% among 360,000 | Potency, µM (doses to about 114 µM), without a hit: at the top dose activity change, negative = inhibition, most hits filed as inhibitors | Q962Y6 | AID 485364; note: potency is the fitted concentration of half-maximal effect; % is set by controls: 0 for no effect and ±100 for the full control effect; nearly all actives have a fitted effect of over 60% in size
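Kinetic colorimetric format: TGR-catalysed, NADPH-driven DTNB reduction monitored via TNB absorbance. Enzyme dispensed at 20 nM; compound exposure 15 min at room temperature before reaction start.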
Pf growth 48h: P. falciparum growth inhibition at 48 hours (one generation); P. falciparum luciferase growth in erythrocytes, 48 h; Potency, µM (titrated, usually from 28.7 µM), for the others: at the highest dose activity change, negative = inhibition, most hits filed as inhibitors; hit rate 5.9% among 310,000; AID 504832; note: potency is the fitted concentration of half-maximal effect; % is set by controls: 0 for no effect and ±100 for the full control effect
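Parasite viability was followed by luminescence of a genomically integrated firefly luciferase. Cultures held 0.1% parasitemia at 2% hematocrit (final), incubated under 5% CO2 at 37 C.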
HCMV antiviral: blocks human cytomegalovirus replication | activity change, negative = inhibition, % at 57.5 µM | hit rate 4.5% among 410,000 | HFF cells, HCMV-luciferase reporter, 72 h; hits give low values; in the data active = activity change below about -60%; inconclusive = no clear call, values can overlap the other calls; inactive = above about -39%; note: % is set by controls: 0 for no effect and ±100 for the full control effect
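Screen run at 2 compound doses on HFFs infected with reporter HCMV, MOI 1 PFU/cell. Luciferase activity from cell lysates at 72 h post infection gave inhibition relative to buffer-only and Salinomycin wells.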
Pf growth 96h: P. falciparum growth inhibition at 96 hour, primary screen for plastid delayed-death inhibitors; hit rate 6.9% among 320,000; AID 504834; P. falciparum luciferase reporter growth, 96 h; Potency, µM (series often up to 28.7 µM), for inactives: at the highest dose activity change, negative = inhibition, actives largely listed as inhibitors; note: potency is the fitted concentration of half-maximal effect; % is set by controls: 0 for no effect and ±100 for the full control effect
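Readout is luminescence from an integrated firefly luciferase in P. falciparum. Red cells, 2% hematocrit and 0.05% parasitemia final, were cultured with compound through two parasite generations (96 hours) at 37 C, 5% CO2.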
SARS PLpro yeast: inhibitors of SARS-CoV papain-like protease in yeast; S. cerevisiae expressing SARS-CoV PLpro, growth rescue; Potency, µM (highest dose often 32.9 µM), for inactives: top-dose activity, positive = growth rescue, most hits filed as activators; hit rate 0.19% among 330,000; AID 485353; calls by dose curve; note: potency is the fitted concentration of half-maximal effect; 0% is about no effect; nearly all actives have a fitted effect of over 55% in size
* marks the source's active call; other numbers are inactive results; i = inactive; ? = inconclusive; . = no result given; [ ] = remark or other dose. Rows were chosen to be rich in hits. Some 15% of all compounds tested hit in one or more screens of this group. Unless noted, calls come from the whole dose curve; as a rule, active = well fitted curve in the direction sought with a large enough effect; inconclusive = small, poorly fitted or top-dose-only effect, or another doubt; inactive = no such curve, though single readings can be large; an effect the other way counts as inactive or inconclusive.

SMILES	HCV inhibitor	Sm TGR inh	Pf growth 48h	HCMV antiviral	Pf growth 96h	SARS PLpro yeast
O=C(NC(NC(=S)N1CCOCC1)C(Cl)(Cl)Cl)c1cccc2ccccc12 (configuration not stated)	?	-16%	2.9µM*	13	51%	26%
O=C(CCS(=O)(=O)Cc1ccccc1)Nc1nc2c(s1)CCCC2	?	-24%	5%	-61*	-5%	0%
Cc1ccc2c(c1)[C@@H]1CN(C)CC[C@H]1N2	.	.	0%	.	-15%	.
Cc1ccc(-c2nc3c(c(=O)[nH]c(=O)n3Cc3ccccc3)n2C)s1	.	-11%	-6%	.	0%	0%
CC(C(=O)N(C)c1ccccc1)N1CCN(C(=O)c2ccccc2)CC1 (configuration not stated)	24%	-17%	20%	18	1%	2%
CC(C)Cn1nc(NC(=O)C(C)(C)C)c2cc3ccccc3nc21	-10%	0%	9.3µM*	?	?	-8%
N#CC(c1ccccc1)c1ccc2c(C(F)(F)F)cc(C(F)(F)F)nc2n1 (configuration not stated)	-19%	24%	.	-104*	12µM*	-2%
Cc1ccc(/C=C2/NC(=O)N(Cc3ccccc3)C2=O)o1	4%	22µM*	-19%	2	-18%	-66%
c1ccc2c(NCC3CCCO3)nc(N3CCCCC3)nc2c1 (configuration not stated)	?	5%[57.1 µM]	?	?	i	0%
CN1C(=O)N(C)C(=O)C2(Cc3cc(NC(=O)c4ccccc4Cl)ccc3N3CCCC32)C1=O (configuration not stated)	-21%	?	?	10	5.2µM*	-5%
CNC(=S)N(C)[C@H]1c2c(ccc3ccccc23)OC[C@H]1CO	1%	0%	87%	-60*	-10%	0%
Cc1cccc(NC(=O)C(=O)NCC(c2ccc3c(c2)OCO3)N2CCOCC2)c1C (configuration not stated)	.	0%	.	-24	.	.
CCOc1ccccc1Oc1cn[nH]c1-c1ccc(O)cc1O	?	7%	8.3µM*	-78*	9.3µM*	0%
CN(C)c1ccc(/C=N/NC(=O)c2ccccc2O)o1	-2%	22µM*	15%	114	?	?
C[C@@H]1CN([C@H](C)CO)C(=O)CCCn2nncc2CO[C@@H]1CN(C)S(=O)(=O)c1ccc2c(c1)OCCCO2	.	.	.	-12	.	.
O=C(Nc1ccc(Cc2nc3ccccc3s2)cc1)c1ccncc1	10µM*	-1%	-20%	-86*	?	-3%
COc1ccc(OCCSc2nc(C)nc3ccccc23)cc1	?	6%	?	-65*	-17%	-4%
CCOC(=O)c1c(C)[nH]c(C)c1S(=O)(=O)NCCN1CCN(c2cc(Cl)ccc2C)CC1	-19%	-8%	?	-72*	?	5%
CCOC(=O)c1cc(-c2ccccc2)n(CCC(=O)Nc2ccc(C(F)(F)F)cc2)c1C	.	7%	.	-98*	.	.
Cc1nn(CCCC(=O)NCc2ccccc2)c(=O)c2cc3sccc3n12	.	-8%	.	?	.	.
CCCCS(=O)CC(O)COCC (configuration not stated)	?	0%	.	-30	9%	8%
CCOc1ccc(NC(=O)C2CCCN(S(=O)(=O)c3ccc(Br)s3)C2)cc1 (configuration not stated)	.	-9%	.	-4	.	.
O=C(/C=C/c1ccc(OCCCF)cc1)Nc1ccnc(-c2ccncc2)n1	?	-2%	13µM*	?	13µM*	1%
COc1cccc(-n2cnnc2SC(C)C(=O)NC2CCCC2)c1 (configuration not stated)	?	50µM*	?	98	?	6%
CCCS(=O)(=O)NC(=O)C1(C)CCN(C(=O)COc2ccccc2)C1 (configuration not stated)	.	.	.	-32	.	.
SMILES	HCV inhibitor	Sm TGR inh	Pf growth 48h	HCMV antiviral	Pf growth 96h	SARS PLpro yeast
Oc1ccc(/C=N/Nc2cccc3cccnc23)c(O)c1	?	-6%	55%	-22	53%	-28%
CC1CCN(S(=O)(=O)c2ccc3c(c2)N(CC(=O)N(C)Cc2ccccc2)C(=O)CO3)CC1	.	0%	.	-24	.	.
CCNC(=O)N1CCC(c2nc3ccccc3s2)CC1	-24%	8%	-1%[0.00184 µM]	-6	?	-1%
O=C(Nc1ccncc1)Nc1ccc(Cl)cc1	8%	0%	5.2µM*	-72*	28%	-3%
COc1ccc(CCN2C(=O)c3[nH]nc(-c4ccccc4O)c3C2c2cccc(OC)c2)cc1 (configuration not stated)	.	2%	.	-71*	.	.
COc1ccc2[nH]cc(C(=O)NCCc3ccccc3)c(=O)c2c1	-18%	-3%	4%	4	-7%	-10%
COc1cccc(Oc2cnc(N)nc2-c2ccc(OC)cc2O)c1	?	0%	?	-5	?	-5%
Cc1csc(OCc2ccc(C#N)cc2)n1	4%	-10%	9%	9	23%	3%
O=C(O)c1cccc(NC(=S)N/N=C/c2cccc(O)c2)c1	-6%	1%	-84%	15	16%	1%
COc1c(N2CCN(C(=S)Nc3ccc(F)cc3)C(C)C2)c(F)cc2c(=O)c(C(=O)O)cn(C3CC3)c12 (configuration not stated)	-11%	-25%	?	3	?	1%
CS(=O)(=O)N1CCc2cc(C(=O)N3CCN(c4cccc(Cl)c4)CC3)ccc21	-30%	-3%	-3%	4	2%	?
COc1ccc(N2CCN(C3CCCN(C(=O)c4cccc(C)n4)C3)CC2)cc1 (configuration not stated)	.	-9%	-1%	-29	25%	-1%
CCN(CC)C(=O)C(C(=O)c1cccc([N+](=O)[O-])c1)n1cc(Cl)ccc1=O (configuration not stated)	5%	0%	15%	-38	14%	0%
CC(NC(=O)c1cccs1)C(c1cccs1)N1CCN(c2ccccc2)CC1 (configuration not stated)	?	0%	9.3µM*	-8	-6%	-22%
O=C1CN(C(=O)c2ccc(S(=O)(=O)N3CCCCC3)cc2)C(c2ccc(F)cc2)c2cc(Br)ccc2N1 (configuration not stated)	.	-27%	.	-8	.	.
CC(C)(C)NC[C@H](O)CSc1nc(-c2ccc(C(N)=O)s2)cs1	.	.	?	.	11µM*	.
O=C(NCCN1CCOCC1)c1cc(Br)ccc1Cl	14%	-11%	23%	-19	24%	3%
CCCSc1ccc([C@H]2N[C@@](Cc3ccccc3)(C(=O)OC)[C@H]3C(=O)N(CC)C(=O)[C@@H]23)cc1	?	-7%	1.5µM*	2	1µM*	4%
CC1=C/C(=C(/c2cc(C)c(O)c(Br)c2)c2ccccc2S(=O)(=O)O)C=C(Br)C1=O	-6%	45µM*	?	-1	-6%	6%
COc1ccccc1CCC(=O)Nc1cc(S(=O)(=O)N2CCCCC2)ccc1N1CCN(C)CC1	14%	5%	12µM*	-14	?	5%
CSc1nc(N2CCOCC2)c2ccccc2n1	10µM*	5%	?	-35	-13%	-7%
CC(=O)Nc1sc2c(c1C(c1cccs1)N1CCOCC1)CCCC2 (configuration not stated)	3%	22µM*	?	-16	?	-4%

Screening results from PubChem BioAssay.
